From PubChem BioAssay
KCNK3 block: human KCNK3 channel inhibition, primary screen | B-score at 10 µM | hit rate 0.84% among 340,000 | O14649 | CHO-KCNK3 thallium flux, FluxOR fluorescence; stronger effect = lower value;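 active = B-score under library mean minus 4 SD, starting fluorescence ratio at most library mean plus 5 SD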;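 note: more negative B-score means stronger inhibition of thallium flux through KCNK3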
Kir21 block: blocks the mouse Kir2.1 inward-rectifier potassium channel | P35561 | HEK293-Kir2.1, FluxOR thallium flux fluorescence; stronger effect = lower value | B-score at 10 µM | hit rate 0.85% among 310,000 | AID 1672;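 active = fluorescence ratio B-score at or below minus 3 SD of library scores, with starting-brightness B-score within 2 SD, cut at about -4.2 in these data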;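 note: channel flux triggered by added potassium and thallium sulfate stimulus; B-score of peak minus minimum fluorescence over baseline after thallium stimulus; more negative B-score means stronger Kir2.1 block with less thallium influx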
ANO1 block: inhibitors of mouse TMEM16A calcium-activated chloride channel. AID 588511. normalized B-score (activity score, 25-100; higher = stronger inhibition) at 10 µM. HEK293 TMEM16A/YFP iodide influx fluorescence, ionomycin. Q8BHY3. hit rate 1.2% among 310,000;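 active = ratio plate-corrected score three or more library SD toward inhibition, starting fluorescence score within five deviations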;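 note: score derived from kinetic fluorescence span divided by baseline fluorescence per well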
ANO1 activ: activates or potentiates the mouse TMEM16A chloride channel. Q8BHY3. HEK293 TMEM16A/YFP-H148Q/I152L, iodide quench fluorescence; stronger effect = lower value. B-score at 10 µM. hit rate 0.3% among 340,000;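 active = fluorescence-ratio B-score plate-corrected deviation score at least 3 library SD below zero, with starting fluorescence score within 5 deviations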;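 note: channel opened by trigger with iodide after compound preincubation; score built on the fluorescence ratio of max minus min over baseline; more negative score means more quench and so TMEM16A activation or potentiation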
KCNK9 block: blocks the human KCNK9 two-pore domain potassium channel; hit rate 1.2% among 310,000; HEK293 KCNK9, FluxOR thallium flux fluorescence; stronger effect = lower value; Q9NPC2; B-score at 10 µM;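 active = ratio B-score over 3 SD below the library mean, with starting fluorescence within 5 SD of its mean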;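 note: negative B-score means less thallium flux so channel inhibition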
Target sequence (Q9NPC2 whole entry, looked up, the tested form may be a part): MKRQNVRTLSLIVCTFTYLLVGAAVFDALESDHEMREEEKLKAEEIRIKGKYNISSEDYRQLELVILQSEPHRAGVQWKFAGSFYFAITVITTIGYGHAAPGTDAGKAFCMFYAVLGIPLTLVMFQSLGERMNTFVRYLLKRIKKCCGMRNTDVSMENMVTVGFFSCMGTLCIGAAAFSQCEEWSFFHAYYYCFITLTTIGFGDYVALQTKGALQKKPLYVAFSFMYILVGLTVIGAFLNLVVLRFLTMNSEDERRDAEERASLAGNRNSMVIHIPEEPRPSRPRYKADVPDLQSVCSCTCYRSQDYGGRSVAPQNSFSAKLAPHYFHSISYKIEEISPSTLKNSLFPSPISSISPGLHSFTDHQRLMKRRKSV
KCNK9 inh conf: human KCNK9 inhibitor confirmation. shares compounds with KCNK9 block. HEK293 KCNK9 cells, FluxOR thallium flux fluorescence. inhibition, % at 10 µM. hit rate 43% among 4,900. AID 492992;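 active = thallium signal inhibited by more than 5 SD of the compound-free buffer control wells, on both duplicate plates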;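 note: 0% = assay buffer control wells without compound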
Kir21 sel: tests whether KCNK9 modulators also affect mouse Kir2.1; hit rate 4% among 4,900; inhibition, % at 10 µM; Kir2.1 cells, FluxOR thallium flux fluorescence; shares compounds with KCNK9 block;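 active = thallium signal drop more than 5 SD beyond the mean of the no-compound control wells, seen in both duplicate plates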;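 note: signal is fluorescence rise after thallium addition divided by baseline fluorescence; plate controls were assay buffer only for no effect and full block by chlorpromazine control for full effect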
HEK293 Tl ctr: second counter-screen for KCNK9 modulators: effect in non-induced cells; shares compounds with KCNK9 block; non-induced KCNK9-HEK293, FluxOR thallium flux; inhibition, % at 10 µM; hit rate 40% among 4,900; AID 492997;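 active = thallium signal drop beyond 5 SD of the untreated control mean, on both duplicate plates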;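 note: plate controls were buffer only IC0 wells for no effect and SID17386958 at its maximal inhibitory level for full effect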
Starred values were filed as active, the others as inactive. This is a sample that favours compounds with a hit; in the whole collection about 3.5% have one here.

What do the screens show for `O=C(Nc1nc(-c2cccs2)c(-c2ccccc2)s1)c1ccco1`?
KCNK3 block: inactive; Kir21 block: 0.11; ANO1 block: inactive; ANO1 activ: inactive; KCNK9 block: -9*; KCNK9 inh conf: 62%*; Kir21 sel: inactive; HEK293 Tl ctr: 26%*

Results for Cc1noc(C)c1COC(=O)c1ccc(F)c(S(=O)(=O)N2CCCCC2)c1 ?
KCNK3 block: inactive; Kir21 block: -1.1; ANO1 block: inactive; ANO1 activ: inactive; KCNK9 block: inactive

Results for O=[N+]([O-])c1ccc(COc2cccc(CNc3ccc(Br)cc3)c2)cc1 ?
KCNK3 block: inactive; Kir21 block: 1.2; ANO1 block: inactive; ANO1 activ: inactive; KCNK9 block: -10*; KCNK9 inh conf: inactive; Kir21 sel: inactive; HEK293 Tl ctr: 37%*

Results for COc1ccc(N2CC(C(=O)Nc3ccccc3N3CCCC3)CC2=O)c(OC)c1 (configuration not stated) ?
KCNK3 block: inactive; Kir21 block: -0.15; ANO1 block: inactive; ANO1 activ: inactive; KCNK9 block: inactive

How did COc1ccc2ccccc2c1CNC(C)c1ccccc1 (configuration not stated) do in these assays?
KCNK3 block: inactive; Kir21 block: -5.5*; ANO1 block: inactive; ANO1 activ: inactive; KCNK9 block: inactive; KCNK9 inh conf: inactive; Kir21 sel: inactive; HEK293 Tl ctr: inactive

How did CN(C(=O)CN1C(=O)C2C3CC(C(Br)C3Br)C2C1=O)C1CCCCC1 (configuration not stated) do in these assays?
KCNK3 block: inactive; Kir21 block: 0.59; ANO1 block: inactive; ANO1 activ: inactive; KCNK9 block: inactive

What do the screens show for `COn1c(-c2ccc(C)cc2)nc2ncccc21`?
KCNK3 block: inactive; Kir21 block: -0.19; ANO1 block: inactive; ANO1 activ: inactive; KCNK9 block: inactive

How did Cc1ccc(-c2nnc(OCc3cccnc3)c3ccccc23)cc1 do in these assays?
KCNK3 block: inactive; Kir21 block: -1.2; ANO1 block: inactive; ANO1 activ: inactive; KCNK9 block: inactive

How did COc1c(C)cc(C(=O)C2CCCN(C(=O)c3cccc(-n4cccn4)c3)C2)cc1C (configuration not stated) do in these assays?
KCNK3 block: inactive; Kir21 block: -0.31; ANO1 block: inactive; ANO1 activ: inactive; KCNK9 block: inactive; KCNK9 inh conf: inactive; Kir21 sel: inactive; HEK293 Tl ctr: inactive

How did O=C(NCCCN1CCOCC1)C(=O)N/N=C/c1ccccc1O do in these assays?
KCNK3 block: inactive; Kir21 block: 0.09; ANO1 block: inactive; ANO1 activ: inactive; KCNK9 block: inactive

How did COc1ccc(-c2nsc(C(=O)N(c3ccc(F)cc3)C(C(=O)NC3CCCC3)c3ccc(OC)cc3)c2N)cc1 (configuration not stated) do in these assays?
KCNK3 block: inactive; Kir21 block: -1.3; ANO1 block: inactive; ANO1 activ: inactive; KCNK9 block: inactive

Results for Cc1cccc(Nc2nnc(-c3ccc(N4CCOCC4)c([N+](=O)[O-])c3)c3ccccc23)c1 ?
KCNK3 block: inactive; Kir21 block: 0.03; ANO1 block: inactive; ANO1 activ: inactive; KCNK9 block: inactive; KCNK9 inh conf: inactive; Kir21 sel: inactive; HEK293 Tl ctr: inactive

What do the screens show for `C/C(=N\OCC(=O)OCC(=O)NC(=O)c1ccccc1)c1ccc2c(c1)OCO2`?
KCNK3 block: inactive; Kir21 block: 1.4; ANO1 block: inactive; ANO1 activ: inactive; KCNK9 block: inactive

Results for CCCCOC(=O)Nc1cc(Cl)ccc1C ?
KCNK3 block: inactive; Kir21 block: 0.19; ANO1 block: inactive; ANO1 activ: inactive; KCNK9 block: -13*; KCNK9 inh conf: 32%*; Kir21 sel: inactive; HEK293 Tl ctr: inactive

Results for CCCCCCCc1c(O)nc(SCCN2CCOCC2)[nH]c1=O ?
KCNK3 block: inactive; Kir21 block: 2.2; ANO1 block: inactive; ANO1 activ: inactive; KCNK9 block: inactive

How did COc1ccc(OC)c(NC(=O)c2ccc(-c3cccs3)cc2)c1 do in these assays?
KCNK3 block: inactive; Kir21 block: 0.48; ANO1 block: inactive; ANO1 activ: inactive; KCNK9 block: -13*; KCNK9 inh conf: 66%*; Kir21 sel: inactive; HEK293 Tl ctr: 35%*

Results for O=S(=O)(c1ccccc1Oc1ccc(Cl)cc1Cl)N1CCCCC1 ?
KCNK3 block: inactive; Kir21 block: 0.49; ANO1 block: inactive; ANO1 activ: inactive; KCNK9 block: -9.9*; KCNK9 inh conf: 45%*; Kir21 sel: inactive; HEK293 Tl ctr: inactive

How did CCCc1cc(=O)oc2cc(C)cc(OC(C)C(=O)N[C@@H](Cc3c[nH]c4ccccc34)C(=O)O)c12 (some centres not stated) do in these assays?
KCNK3 block: inactive; Kir21 block: -0.4; ANO1 block: inactive; ANO1 activ: inactive; KCNK9 block: inactive

How did COc1ccc(C)cc1-n1nnnc1SCC(=O)NC1CCCC1 do in these assays?
KCNK3 block: inactive; ANO1 activ: inactive

Results for O=C(N/N=C/c1ccc(-c2cccc(C(F)(F)F)c2)o1)c1cccc(F)c1 ?
KCNK3 block: inactive; Kir21 block: 1.9; ANO1 block: inactive; ANO1 activ: inactive; KCNK9 block: -9.9*; KCNK9 inh conf: inactive; Kir21 sel: inactive; HEK293 Tl ctr: inactive

Results for CCCN1C(=O)C(Cc2nc3ccccc3c(=O)n2-c2ccccc2)c2ccccc21 (configuration not stated) ?
KCNK3 block: inactive; Kir21 block: 0.01; ANO1 block: inactive; ANO1 activ: inactive; KCNK9 block: inactive

What do the screens show for `CC(OC(=O)C1CCN(c2ccc(C(F)(F)F)cn2)CC1)C(=O)Nc1cccc([N+](=O)[O-])c1` (configuration not stated)?
KCNK3 block: inactive; ANO1 activ: inactive

How did O=C(O)CN1C(=O)/C(=C\c2ccccc2OCc2ccc(F)cc2)SC1=S do in these assays?
KCNK3 block: inactive; Kir21 block: 1.3; ANO1 block: inactive; ANO1 activ: inactive; KCNK9 block: inactive
